Assay outcomes as filed in PubChem.
USP8 inh: human USP8 deubiquitinase inhibition; P40818; purified USP8, Ub-rhodamine cleavage fluorescence, 30 min; inhibition, % at 20 µM; 47,000 tested, 4.2% active; AID 1645853
USP30 inh: inhibitors of human USP30 deubiquitinase | Q70CQ3 | AID 1645860 | 47,000 tested, 5.3% active | inhibition, % at 25 µM | purified USP30, Ub-rhodamine cleavage fluorescence
UCHL1 inh: human UCHL1 deubiquitinase inhibition; P09936; purified UCHL1, Ub-rhodamine cleavage fluorescence; inhibition, % at 20 µM; 47,000 tested, 0.2% active
USP7 inh: inhibitors of human USP7 deubiquitinase. Q93009. purified USP7, Ub-rhodamine cleavage fluorescence. inhibition, % at 20 µM. 47,000 tested, 0.3% active. AID 1645854
USP17 inh: blocks human USP17 ubiquitin-rhodamine cleavage. A8MUK1. AID 1645855. purified USP17, Ub-rhodamine cleavage fluorescence, 3 h. inhibition, % at 50 µM. 47,000 tested, 6.5% active
USP10 block: human USP10 deubiquitinase inhibition | purified USP10, Ub-rhodamine fluorescence, 60 min | inhibition, % at 20 µM | 47,000 tested, 1.1% active
Active calls of the source: *; . = not tested or not shown. Rows were chosen to be rich in hits. Some 13% of all compounds tested hit in one or more screens of this group. Cut-off read from the data, not from the text of the source: active = inhibition above about 30%; inactive = the rest.

SMILES | USP8 inh | USP30 inh | UCHL1 inh | USP7 inh | USP17 inh | USP10 block
COc1cccc(CNC(=O)CCc2nc3sc4c(c3c(=O)[nH]2)CCCCC4)c1 | 4 | -26 | -2 | 0 | -12 | 1
Cc1ccc(CC(=O)Nc2cnc(-c3ccccc3)nc2)cc1 | -12 | -20 | -2 | -6 | -18 | -3
CCOc1ccc(C(=O)c2cc3c(CO)cnc(C)c3oc2=O)cc1 | -51 | -3 | -3 | -2 | -1 | 1
CCN(Cc1ccccc1)c1nc2ccccc2nc1NS(=O)(=O)c1cc([N+](=O)[O-])ccc1C | 19 | 29 | 1 | -2 | 34* | 13
C=C(C)[C@@H]1CC[C@]2(C(=O)O)CC[C@]3(C)[C@H](CC[C@@H]4[C@@]5(C)CC[C@H](O)C(C)(C)[C@@H]5CC[C@]43C)[C@@H]12 | 19 | 15 | 1 | 9 | 31* | 28
O=C(CCc1nnc2n(Cc3ccc(F)cc3)c(=O)c3ccccc3n12)N1CCN(Cc2ccccc2)CC1 | -4 | 5 | 0 | -36 | -12 | -2
COCC(=O)Nc1cc(F)c2nc(N3CCOCC3)ccc2c1 | 89* | -31 | 2 | -6 | 63* | -6
c1ccc2c(-c3nc(C4CC4)no3)nnc(NCc3ccncc3)c2c1 | 3 | 29 | 1 | -3 | 53* | -2
O=C(NC1CCCCC1)C(c1ccc(Cl)cc1)N(C(=O)c1cnccn1)c1ccc2c(c1)OCO2 (configuration not stated) | 21 | -2 | -2 | 0 | 43* | -3
CCc1ccccc1NC(=O)Cn1c(C)nc2c(c1=O)CCN(Cc1ccccc1)C2 | 52* | -54 | -6 | -7 | 19 | -1
CSc1ccc(CNC(=O)Cn2c(=O)[nH]c3c(-c4ccccc4)c[nH]c3c2=O)cc1 | 73* | -67 | 2 | 10 | -29 | 22
CC(C)c1ccc(CNc2nc3nc(CN4CCCC4)cc(=O)n3[nH]2)cc1 | -152 | -9 | -2 | 2 | -27 | 0
CC(C)OCCCn1c(=O)c2ccccc2n2c(CCC(=O)NCCc3c[nH]c4ccccc34)nnc12 | 19 | 28 | 5 | 4 | 37* | -1
CCCOc1ccc(N2CC(C(=O)Nc3ccc4c(c3)OCO4)CC2=O)cc1 (configuration not stated) | 25 | 14 | 1 | 7 | 8 | 15
CCOc1ccc(NC(=O)C2C3C=CC4(O3)C2C(=O)N(Cc2ccc3c(c2)OCO3)C4C(=O)NC2CCCCC2)cc1 (configuration not stated) | 24 | 15 | 4 | 6 | 11 | 24
O=[N+]([O-])c1ccc(N2CCCC2)c(CO)c1 | -67 | -47 | -2 | -5 | -9 | -5
Cc1cccc(Cn2cnc3c(nnn3Cc3ccccc3F)c2=O)c1 | 5 | -44 | 4 | -7 | 23 | 5
Cc1nn(-c2ccc(Cl)cc2)c2[nH]c(=O)c(CNCc3ccc(F)cc3)cc12 | 76* | -208 | -2 | 7 | -107 | -6
COc1ccc(S(=O)(=O)N2CCc3ccccc32)cc1C(=O)Nc1ccc2[nH]c(=O)[nH]c2c1 | 73* | 87* | 2 | 8 | 27 | 31*
Cc1ccc(-c2nc(CC(=O)Nc3ccccc3)no2)cc1 | 2 | -198 | -12 | -7 | -10 | -9
O=C(CC1SC(N2CCOCC2)=NC1=O)Nc1cccc([N+](=O)[O-])c1 (configuration not stated) | -48 | 31* | -1 | 0 | 15 | 1
COc1ccccc1NC(=O)CSc1nc(C)nc2c1oc1ccccc12 | 20 | 35* | 1 | 5 | 26 | 1
Cc1ccc2nc(N3CCN(C(=O)Cc4ccccc4)CC3)sc2c1 | -6 | -4 | 1 | -26 | 2 | 2
O=C(CN1C(=O)CC(c2ccccc2)Sc2ccccc21)Nc1cccc(C(F)(F)F)c1 (configuration not stated) | -2 | 13 | 8 | 12 | 9 | 17
CC(=O)Nc1ccc(S(=O)(=O)N2CCCC(C(=O)NCCc3ccccc3)C2)cc1 (configuration not stated) | -12 | -7 | -1 | 0 | 1 | 0
SMILES | USP8 inh | USP30 inh | UCHL1 inh | USP7 inh | USP17 inh | USP10 block
O=C(COc1ccc2ccccc2c1)Nc1cccc2ccccc12 | 36* | 46* | 4 | 9 | 65* | 13
Cc1ccc(NC(=O)c2ccc(N3CCOCC3)nn2)cc1F | -5 | 2 | 2 | -2 | 71* | 1
Cc1cccc(C(=O)Nc2nc3c(s2)CCC3)c1 | 5 | 13 | -1 | -2 | 0 | -12
CC(CCc1ccccc1)NC(=O)COc1ccccc1-c1nnc(-c2ccccc2)o1 (configuration not stated) | 1 | 41* | 10 | 13 | 31* | 11
CC12CCC(=O)N1c1ccccc1C(=O)N2c1ccc(F)cc1 (configuration not stated) | 2 | 32* | 4 | 2 | 11 | 5
COc1ccc(CNC(=O)COc2ccccc2-c2nnc(-c3ccccc3)o2)cc1 | -18 | -17 | -4 | 3 | -6 | -1
CC(=O)Nc1ccc(NC(=O)Cc2csc(COc3ccc(C)cc3)n2)cc1 | 5 | . | 4 | 3 | 52* | 5
CSc1ccccc1NC(=O)COc1cc2ccccc2cc1C(=O)NCc1ccccc1 | 9 | 17 | 5 | 13 | 15 | 13
Cn1cnc(S(=O)(=O)N2C[C@H](OCC3CC3)[C@H]3OCCC[C@H]32)c1 | -41 | 1 | 0 | 2 | -1 | 2
CC1CCCN(CC2C(=O)O[C@@]34[C@H]2CC[C@@H](C)[C@@H]3CC[C@@]2(C)O[C@@H]42)C1 (some centres not stated) | -3 | . | -1 | 5 | -6 | -1
COc1ccc(C2(c3nc(-c4ccc(=O)[nH]c4)no3)CC2)cc1 | -8 | -6 | -4 | -36 | -22 | -3
CC(=O)c1ccc(N2CCN(C(=O)CSc3cc(=O)n(C)c4ccccc34)CC2)cc1 | -1 | -57 | -3 | -3 | -15 | -9
Cn1c(N)c(C(=O)CSc2nnc(Cn3cnc4ccccc43)n2-c2ccccc2Cl)c(=O)n(C)c1=O | -3 | 39* | 2 | 0 | 9 | -3
CC(C)(C)c1ccc(-c2nc3[nH]c(=O)cc(NC(=O)c4ccco4)n3n2)cc1 | 43* | 15 | 0 | 4 | . | 15
CCCCN1CCN(C(=O)C2c3ccccc3CCN2C(=O)C2CC2)CC1 (configuration not stated) | 17 | 4 | 1 | 0 | 8 | -2
COc1cccc(NC(=O)CCc2nnc3n(CCCOC(C)C)c(=O)c4ccccc4n23)c1 | 81* | 89* | 4 | . | 69* | 4
COCC1CN(C(=O)c2c(C)noc2C)Cc2cnn(CC3CC3)c21 (configuration not stated) | -79 | 12 | 0 | 0 | -3 | 2
COC(=O)CN1C(=O)N(c2cccc(C)c2)c2ncccc2S1(=O)=O | 3 | 11 | 0 | -5 | -12 | 0
O=C(O)c1cc([N+](=O)[O-])ccc1N1CCC(Cc2ccccc2)CC1 | -87 | 31* | -1 | -30 | 0 | -2
